p97 ATPase inh: inhibitors of human p97 ATPase; P55072; recombinant p97 ATPase, Kinase-Glo ATP luminescence, 3 h; inhibition, % at 8 µM; actives 0.42% (n = 220,000); AID 1481; in the data active means inhibition above about 15%
Furin inhibitor: inhibitors of human furin | P09958 | purified furin, fluorogenic substrate cleavage | inhibition, % at 20 µM or 30 µM | actives 0.061% (n = 220,000); in the data active means inhibition above about 25%
Target sequence (P09958 108-714 limits assumed): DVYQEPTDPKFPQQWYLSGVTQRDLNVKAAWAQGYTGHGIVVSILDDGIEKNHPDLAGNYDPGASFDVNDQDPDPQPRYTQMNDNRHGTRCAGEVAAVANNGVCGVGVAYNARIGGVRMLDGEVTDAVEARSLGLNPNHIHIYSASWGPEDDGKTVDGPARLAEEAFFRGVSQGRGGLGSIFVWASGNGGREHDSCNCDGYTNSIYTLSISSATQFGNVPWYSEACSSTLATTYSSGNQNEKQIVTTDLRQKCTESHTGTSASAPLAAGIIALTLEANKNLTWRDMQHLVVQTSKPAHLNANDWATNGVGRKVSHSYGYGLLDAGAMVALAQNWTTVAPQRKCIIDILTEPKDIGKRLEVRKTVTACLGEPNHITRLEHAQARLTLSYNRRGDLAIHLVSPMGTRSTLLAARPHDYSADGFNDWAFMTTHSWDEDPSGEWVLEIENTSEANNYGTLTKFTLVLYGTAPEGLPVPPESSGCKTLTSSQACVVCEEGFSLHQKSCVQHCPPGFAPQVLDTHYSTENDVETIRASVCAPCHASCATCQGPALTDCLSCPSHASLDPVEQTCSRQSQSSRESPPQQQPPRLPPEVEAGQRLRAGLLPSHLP
PKD1 inh: inhibitors of human PKD1 kinase | Q15139 | PKD1 kinase fluorescence polarization assay | actives 0.056% (n = 200,000) | inhibition, % (concentration not given with the values); in the data active means inhibition above about 50%
SUMO HTRF inh: blocks human SUMOylation mediated by UBC9; P63279; HTRF SUMOylation assay, SAE1/SAE2 + UBC9, in vitro; inhibition, % at 35 µM; actives 0.36% (n = 290,000); in the data active means inhibition above about 50%, passing the limit was not always enough
Target sequence (P63279 whole entry, looked up): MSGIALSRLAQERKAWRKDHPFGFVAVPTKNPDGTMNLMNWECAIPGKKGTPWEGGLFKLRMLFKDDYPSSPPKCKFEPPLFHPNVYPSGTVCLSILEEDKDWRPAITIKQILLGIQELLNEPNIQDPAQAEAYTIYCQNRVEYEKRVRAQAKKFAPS
DTT redox prof: compounds producing H2O2 with reducing agent – biochemical, NIH compound library profiling, artefact control for MLSCN library redox annotation, primary screen | DTT-dependent redox cycling H2O2, phenol red/HRP absorbance; 100% = 100 µM peroxide control, 0% = buffer | activation, % at 10 µM | actives 0.03% (n = 200,000) | AID 878;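 active means activation of at least 50% relative to the plate's high and low controls in the primary single-dose screen; inactive means activation below 50%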;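 further: compound incubated with DTT at 0.8 mM final as the reducing agent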
FAS TE block: inhibitors of human fatty acid synthase thioesterase domain; recombinant FAS-TE, OMFH fluorogenic substrate, fluorescence endpoint; inhibition, % at 15 µM; actives 0.67% (n = 360,000); AID 602261;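 active means compounds whose normalised, plate-corrected inhibition of enzyme fluorescence in the single-dose primary screen is 50% or more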
FAS-TE inh conf: confirmation of human fatty acid synthase thioesterase inhibitors; shares compounds with FAS TE block; recombinant FAS-TE, OMFH fluorogenic substrate, fluorescence; inhibition, % at 15 µM; actives 45% (n = 2,300);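 active means compounds inhibiting the enzyme by at least 50% at 15 µM in any one of the replicates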
Large screens that a line does not name were inactive (follow-up assays come after a bar, where shown). In the library only some 1.2% were active in any assay of this set; here they are far more common.

Cc1cc(-c2ccccc2)[nH]c(=O)c1C#N	none
CCCC(=O)NC(c1cccs1)c1cc([N+](=O)[O-])c2cccnc2c1O (configuration not stated)	none
COc1ccc(-c2csc(NC(=O)c3ccccc3NS(=O)(=O)c3ccc(F)c(F)c3)n2)cc1	SUMO HTRF inh 67, FAS TE block 58 | FAS-TE inh conf inactive
Cc1ccc(S(=O)(=O)Nc2ccccc2C(=O)Nc2nc(-c3ccc(F)cc3)cs2)cc1	FAS TE block 56 | FAS-TE inh conf 58
O=C(NCC(=O)N1CCN(C(c2ccccc2)c2ccccc2)CC1)c1ccccc1F	none (no result: p97 ATPase inh, Furin inhibitor, PKD1 inh, DTT redox prof)
O=C(O)CC(NC(=O)C(c1ccccc1)c1ccccc1)c1cccc([N+](=O)[O-])c1 (configuration not stated)	FAS TE block 52 (no result: PKD1 inh, DTT redox prof) | FAS-TE inh conf 64
O=c1nc(SCc2c(F)cccc2Cl)nc(-c2ccc(Cl)cc2)[nH]1	FAS TE block 57 (no result: PKD1 inh, DTT redox prof) | FAS-TE inh conf inactive
COc1cc2ncc(S(=O)(=O)c3ccccc3)c(N3CCCC(C)C3)c2cc1OC (configuration not stated)	FAS TE block 78 (no result: p97 ATPase inh, Furin inhibitor, PKD1 inh, DTT redox prof) | FAS-TE inh conf 71
COC(=O)CC(NC(=O)Nc1ccc(C)cc1)c1cccc([N+](=O)[O-])c1 (configuration not stated)	FAS TE block 53 | FAS-TE inh conf 65
CC(C)CNC(=O)CSc1ccc(S(=O)(=O)N(C)C2CCCCC2)cn1	none (no result: p97 ATPase inh, Furin inhibitor, PKD1 inh, SUMO HTRF inh, DTT redox prof)
Cc1cc(=O)n2[nH]c(-c3ccc(C(C)(C)C)cc3)cc2n1	FAS TE block 63 | FAS-TE inh conf 44
Cc1ccc(CN2CCC(n3nccc3NC(=O)CCOc3ccccc3)CC2)o1	none (no result: p97 ATPase inh, Furin inhibitor, PKD1 inh, DTT redox prof)
Cc1ccc(C(=O)NCC(=O)OCc2nnc(-c3ccc([N+](=O)[O-])cc3)o2)cc1	FAS TE block 68 (no result: p97 ATPase inh, Furin inhibitor, PKD1 inh, SUMO HTRF inh, DTT redox prof) | FAS-TE inh conf 53
CCCCc1ccc(C2C3=C(CC(C)(C)CC3=O)NC3=C2C(=O)c2ccccc23)cc1 (configuration not stated)	FAS TE block 63 | FAS-TE inh conf inactive
Cc1ccc(C(NC(=O)/C=C\c2ccc3c(c2)OCO3)C(=O)Nc2ccc3c(c2)OCO3)cc1 (configuration not stated)	FAS TE block 55 | FAS-TE inh conf inactive
COc1ccc(O)c(/C=N/NC(=S)Nc2cccc(S(=O)(=O)N(C)C)c2)c1	none
C#CCOCCOCCOCCNc1nc(N2CCN(C(=O)[C@H](CCCN=C(N)N)n3cc(C(N)[C@H](C)CC)nn3)CC2)nc(N2CCN(C(=O)[C@H](CC(N)=O)n3cc(C(N)[C@@H](C)CC)nn3)CC2)n1 (some centres not stated)	none (no result: p97 ATPase inh, Furin inhibitor, PKD1 inh, SUMO HTRF inh, DTT redox prof)
O=C(N/N=C\c1cc([N+](=O)[O-])ccc1N1CCOCC1)c1ccccn1	none
COC(=O)c1ccccc1Sc1snnc1C	none
COc1ccc(Cn2c(-c3ccco3)nc3c(c(=O)c4ccccc4n3C)c2=O)cc1	none (no result: PKD1 inh, DTT redox prof)
O=C(Nc1nc(-c2ccccc2)c(C(=O)c2ccccc2)s1)c1ccc(S(=O)(=O)N2CCCC2)cc1	FAS TE block 83 | FAS-TE inh conf inactive
O=C(O)CC(NC(=O)COc1ccccc1)c1cccc([N+](=O)[O-])c1 (configuration not stated)	none
Oc1ccccc1N=Cc1c(O)ccc2ccccc12	none (no result: PKD1 inh, DTT redox prof)
Cc1cc(C)c2nc(NC(=O)c3cccc(S(=O)(=O)N4CCc5ccccc54)c3)sc2c1	FAS TE block 70 | FAS-TE inh conf inactive
COC(=O)C(CC(C)C)NC(=O)c1ccc([N+](=O)[O-])cc1 (configuration not stated)	none
O=C(NCc1ccc2c(c1)CCO2)Nc1cccc(C(F)(F)F)c1	none (no result: PKD1 inh, DTT redox prof)
Cc1cccn2c(=O)c3cc(S(=O)(=O)c4ccc(Br)cc4)c(=N)n(C4CCCCC4)c3nc12	FAS TE block 51 (no result: p97 ATPase inh, Furin inhibitor, PKD1 inh, DTT redox prof) | FAS-TE inh conf inactive
Cc1ccc(OCC(O)CN2CCN(Cc3ccc4c(c3)OCO4)CC2)cc1C (configuration not stated)	none
CCSc1nc2ccccc2n1Cc1cccc([N+](=O)[O-])c1	FAS TE block 59 | FAS-TE inh conf inactive
Cc1cccc(OCC(=O)N/N=C/c2cc([N+](=O)[O-])ccc2N2CCOCC2)c1	FAS TE block 66 | FAS-TE inh conf 57
CCCn1c(SCC(=O)Nc2ccccc2-c2ccccc2)nnc1-c1ccoc1C	FAS TE block 60 | FAS-TE inh conf 74
Cc1ccc2c(c1)[C@H]1[C@H](CO2)[C@H](c2ccccc2)[C@]2(C)C(=O)Nc3ccc(Br)cc3C(=O)N12	FAS TE block 96 (no result: p97 ATPase inh, Furin inhibitor, PKD1 inh, SUMO HTRF inh, DTT redox prof) | FAS-TE inh conf inactive
C=CC[C@@H](CC(=O)N[C@H](CO)Cc1ccccc1)C(=O)NCCOC(=O)[C@@H](CC=C)CC(=O)OC(C)(C)C	none (no result: p97 ATPase inh, Furin inhibitor, PKD1 inh, SUMO HTRF inh, DTT redox prof)
COc1ccc(COC(=O)CCc2cc(OC)c(OC)c(OC)c2)cc1F	none (no result: p97 ATPase inh, Furin inhibitor, PKD1 inh, SUMO HTRF inh, DTT redox prof)
Nc1ccccc1SCC(=O)Nc1ccc2c(c1)OCCO2	none (no result: p97 ATPase inh, Furin inhibitor, PKD1 inh, DTT redox prof)
CC(C)c1ccc(N(CC(=O)NC2CCCC2)C(=O)CCC(=O)Nc2ccccn2)cc1	none (no result: p97 ATPase inh, Furin inhibitor, PKD1 inh, DTT redox prof)
C/C(=N\NC(=O)c1nnn(-c2nonc2N)c1-c1ccc(Cl)c(Cl)c1)c1ccncc1	FAS TE block 55 (no result: p97 ATPase inh, Furin inhibitor, PKD1 inh, DTT redox prof) | FAS-TE inh conf 56
CNc1cncc(-c2cccc(C(=O)N(C)C)c2)n1	none (no result: p97 ATPase inh, Furin inhibitor, PKD1 inh, SUMO HTRF inh, DTT redox prof)
CC(C)CC(=O)Nc1cccc(-c2cn3ccsc3n2)c1	none
Cc1ccc(S(=O)(=O)N2CCCCC2)cc1C(=O)NCc1ccc(S(N)(=O)=O)cc1	none (no result: p97 ATPase inh, Furin inhibitor, PKD1 inh, SUMO HTRF inh, DTT redox prof)
COCCCN1C(=O)C(CC(=O)NCc2ccco2)CC(C(=O)N(C)C)=C1C (configuration not stated)	none (no result: p97 ATPase inh, Furin inhibitor, PKD1 inh, SUMO HTRF inh, DTT redox prof)
Cc1ccc(-c2nc(NC(=O)c3ccc(S(=O)(=O)N(CCC#N)CCC#N)cc3)sc2-c2ccccc2)cc1	none
Cc1ccc(S(=O)(=O)Nc2cccc(-c3ccc(N4CCCCCC4)nn3)c2)cc1	FAS TE block 59 (no result: p97 ATPase inh, Furin inhibitor, PKD1 inh, DTT redox prof) | FAS-TE inh conf 52
Cc1[nH]n2c(=O)cc(-c3ccc([N+](=O)[O-])cc3)nc2c1-c1ccccc1	FAS TE block 59 (no result: SUMO HTRF inh) | FAS-TE inh conf 77
CC1=NN2C(=N)/C(=C\c3ccc(SCc4ccccc4)o3)C(=O)N=C2S1	none
CN(N=Cc1ccc([N+](=O)[O-])cc1)c1ccccn1	FAS TE block 50 (no result: p97 ATPase inh, Furin inhibitor, PKD1 inh, SUMO HTRF inh, DTT redox prof) | FAS-TE inh conf inactive
N#Cc1ccccc1OCC(=O)N1CCN(C(=O)c2ccco2)CC1	none (no result: p97 ATPase inh, Furin inhibitor, PKD1 inh, DTT redox prof)
O=C1CC(c2cccc([N+](=O)[O-])c2)c2cc3c(cc2N1)CCC3 (configuration not stated)	FAS TE block 51 | FAS-TE inh conf 33
COc1ccc(-c2csc(NC(=O)c3ccccc3F)n2)cc1	none (no result: p97 ATPase inh, Furin inhibitor, PKD1 inh, DTT redox prof)
C[C@@H]1CNC(=O)c2c(C(=O)N[C@@H](Cc3c[nH]c4ccccc34)C(=O)OC(C)(C)C)ncn21	none (no result: p97 ATPase inh, Furin inhibitor, PKD1 inh, SUMO HTRF inh, DTT redox prof)
C[C@@]12C(=O)Nc3cc(Cl)ccc3C(=O)N1[C@H]1c3cc(Br)ccc3OC[C@@H]1[C@@H]2c1ccccc1	FAS TE block 80 (no result: p97 ATPase inh, Furin inhibitor, PKD1 inh, SUMO HTRF inh, DTT redox prof) | FAS-TE inh conf inactive
